In PubChem BioAssay (NCI):
The panel holds about 83,000 compounds, 20% with a hit somewhere; the sample as a whole holds those more often.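 Assay: single dose, 48 h. Readout: percent growth (0 = no net growth; negative = cell death). Active: <10.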 Values without a mark were called inactive. Calls of active or inactive are those of the source.

These molecules were tested on COLO 205 colon (assay: NCI-60 one-dose screen, 48 h (100 = growth as untreated, 0 = no growth, -100 = all killed)). Conditions: 10 µM unless noted.
Molecule `COc1cc(/C=C/C(=O)c2c(C)n([O-])c3ccc(Cl)cc3[n+]2=O)cc(OC)c1OC` has a growth of 86.8%. `COc1ccc2ncccc2c1Cc1c(OC)ccc2ncccc12` showed a growth of 79.9%. `C=C1CC[C@@H]2[C@](C)(COC(C)=O)[C@H](OC(C)=O)CC[C@@]2(C)[C@@H]1CC(NCc1ccccc1)C1=CCOC1=O` (stereo not given in full) was tested, and the growth was 45.6%. Work on `CCOC(=O)c1sc(NC(=O)COc2cccc(/C=C3\Cc4ccc(Cl)cc4C3=O)c2)nc1C` yielded a growth of 116%. `O=C(Nc1cccc(-n2cc(-c3ccncc3)c(-c3cc(O)cc(Cl)c3)n2)c1)Nc1ccc(Cl)c(Cl)c1` was tested, and the growth was 22.4%. `O=c1ccn(C2CC=C(CO)O2)c(=O)[nH]1` (stereo not given) was tested, and the growth was 106%. For `COC(=O)[C@H](Cc1cn(C)cn1)NC(=O)[C@@H](NC(=O)Nc1cc(C(F)(F)F)cc(C(F)(F)F)c1)C(C)C`, the growth was -94.4% [100 µM] (active). `O=c1c2ccccc2c2nccn2c2cc(Cl)ccc12` showed a growth of 112%. `[N-]=[N+]=NCc1ncc(-c2ccc(C(F)(F)F)cc2)c(NC2CCCCCC2)n1` was tested, and the growth was 87.2% [50 µM]. Molecule `CN(C)CCC(=O)Nc1ccc(-n2cc(-c3cccc(NC(=S)Nc4cccc(-c5cn(-c6ccc(NC(=O)CCN(C)C)cc6)nn5)c4)c3)nn2)cc1` has a growth of 99.4%. Work on `C/C(=C\CCc1ccoc1)CC/C=C(\C)CCCNc1ccc(F)cc1` yielded a growth of 98.1%. Molecule `COP(=O)(OC)C(c1ccccc1)(c1ccccc1)c1ccccc1` has a growth of 103%. In the case of `COc1cc(/C=C2\CN(S(=O)(=O)c3ccc(C)cc3)C/C(=C\c3cc(CN4CCOCC4)c(O)c(OC)c3)C2=O)cc(CN2CCOCC2)c1O`, the growth is reported as -25.5% (active). With `CCCCCc1c(C)[nH]c(/C=C2\N=C(c3ccc[nH]3)C=C2Oc2ccccc2)c1C` the growth was -53.9% [100 µM] (active). Molecule `CCCCCCCSc1ncnc2[nH]ncc12` has a growth of 93.9%. With `COc1cccc(/C=N\NC(=O)c2ccncc2)c1O` the growth was 50.1%. `Cc1cc(=O)oc2cc(OCCn3c(C)nn(-c4ccc(Cl)cc4)c3=O)ccc12` was tested, and the growth was 10.6%. For `CC1CC=CCC1C1OCC(C)(C)CO1` (stereo not given), the growth was 111%. In the case of `O=C1CSC(c2ccccc2Cl)N1c1nnc(Cn2nnc3ccccc32)o1` (stereo not given), the growth is reported as 106%. `O=C1Nc2ccc(C(=O)O)c(O)c2C1=O` showed a growth of 104%. For `ICCC(c1ccccc1)(c1ccccc1)c1ccccc1`, the growth was -61.5% (active). Molecule `O=C(Oc1cccc2ccccc12)c1ccccc1C(=O)c1ccccc1` has a growth of 112%. `COc1ccc(C(=O)/C=C/c2ccc(C)cc2)cc1OC` showed a growth of 82.8%. With `O=C(Nc1nc2c(C(F)(F)F)cccc2s1)c1cc(Cl)ccc1O` the growth was -69.9% (active). Work on `CCOC(=O)C1C(=O)NC(C(=O)OCC)(C(=O)OCC)C1CC` (stereo not given) yielded a growth of 114%. `O=C(CNC(=O)c1cccc2ccccc12)Nc1ccccc1Oc1cccc(O)c1` showed a growth of 33.8% [5 µM]. In the case of `CC(=O)Nc1c(Cl)cc2c(c1Cl)Cc1cc([N+](=O)[O-])ccc1-2`, the growth is reported as 103%. For `COc1cc2c(cc1OC)C(CC1(O)CCCCC1)N(S(=O)(=O)c1ccc(C)cc1)CC2` (stereo not given), the growth was 1.18% [100 µM] (active). Work on `NC(=O)NC1(C(=O)O)CCCC1` yielded a growth of 107%. `COc1ccc(N2CCN(CC(=O)N3CCN(c4nnc(-c5ccc(Cl)cc5)c(-c5ccc(Cl)cc5)n4)CC3)CC2)cc1` gave a growth of 86%. `Oc1ccc(/C=N/Nc2nc3ccccc3s2)c(O)c1` was tested, and the growth was 89.3%. `Nc1ccccc1-c1ccn[nH]1` showed a growth of 86.6%. Molecule `Nc1ccc2c(c1)Cc1cc(Cl)c(Cl)cc1-2` has a growth of 85.1%. With `O=C1C=CC(=O)N1c1ccccc1N1C(=O)C=CC1=O` the growth was 57.7%. In the case of `Clc1ccc2c(c1)C(Br)c1cc(Cl)cc(Cl)c1-2` (stereo not given), the growth is reported as 103%. `NS(=O)(=O)c1ccc(-n2ncc3c(NC4CCCCC4)ncnc32)cc1` was tested, and the growth was 95%. `COc1cccc(CCN2C(=O)CCC3=C2CCC3=O)c1` gave a growth of 108%. For `O=C(C(=O)c1cc(Br)ccc1O)c1cc(Br)ccc1O`, the growth was 100%. `O=CN1N=C(c2ccc(Cl)cc2)CC1c1cccc(Nc2ccnc3cc(Cl)ccc23)c1` (stereo not given) was tested, and the growth was -26.9% (active). `CCN(CC)CCNCC(=O)Oc1ccc(/C=C/C(=O)CC(=O)/C=C/c2ccc(OC(=O)CNCCN(CC)CC)c(OC)c2)cc1OC` was tested, and the growth was 17.1%.
